Inconclusive results are not listed. Activity calls are given as the source filed them. Calls come from the whole dose curve; as a rule, active = well fitted inhibition curve with a large enough effect; inconclusive = small, poorly fitted or top-dose-only effect; inactive = flat fitted curve, though single readings scatter.
How the values were obtained:
Experiment in all cases: qHTS profiling for inhibitors of Plasmodium falciparum proliferation (AID 504749); note: nearly all actives have a fitted effect of over 60% in size
Conditions in all cases: P. falciparum in erythrocytes, SYBR Green DNA, 72 h; series mostly up to 28.7 µM
ATS95 = tested on: ATS95
Method in brief: (§1)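 Three-day growth assay of blood-stage parasites in erythrocytes (0.3% parasitemia, 2.5% hematocrit) at 37 C, 5% CO2, quantified by SYBR Green DNA staining after overnight detergent lysis.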

C2A = tested on: C2A
Method in brief: as §1

CP185 = tested on: CP185
Method in brief: as §1

CP191 = tested on: CP191
Method in brief: as §1

CP192 = tested on: CP192
Method in brief: as §1

CP194 = tested on: CP194
Method in brief: as §1

CP201 = tested on: CP201
Method in brief: as §1

CP203 = tested on: CP203
Method in brief: as §1

CP211 = tested on: CP211
Method in brief: as §1

CP215 = tested on: CP215
Method in brief: as §1

Measured: Potency

CN1C(C(=O)Nc2ccccn2)=C(O)c2ccccc2S1(=O)=O
inactive: all assays above

CC(=O)OCC(CCn1cnc2cnc(N)nc21)COC(C)=O
inactive: all assays above

COc1ccccc1N1CCN(CC(O)COc2cccc3ccccc23)CC1 (centres undefined)
inactive: all assays above

N[C@@H](Cc1c[nH]c2ccc(O)cc12)C(=O)O
inactive: all assays above

CCOC(=O)c1ncn2c1CN(C)C(=O)c1cc(F)ccc1-2
inactive: all assays above

CC(C)Cc1ccc(C(C)C(=O)O)cc1 (centres undefined)
inactive: all assays above

CC(C)(Oc1ccc(C2CC2(Cl)Cl)cc1)C(=O)O (centres undefined)
inactive: all assays above

NS(=O)(=O)c1cc2c(cc1Cl)NCNS2(=O)=O
inactive: all assays above

Cn1c(=O)c2c(ncn2C)n(C)c1=O
inactive: all assays above

CS(=O)(=O)Nc1ccc([N+](=O)[O-])cc1Oc1ccccc1
inactive: all assays above

CN(CCOc1ccc(NS(C)(=O)=O)cc1)CCc1ccc(NS(C)(=O)=O)cc1
not listed: CP215
inactive: all other assays above

NCCCCCC(=O)O
inactive: all assays above

COc1nc(C)nc(Cl)c1NC1=NCCN1
inactive: all assays above

CC(CCc1ccc(O)cc1)NCCc1ccc(O)c(O)c1 (centres undefined)
inactive: all assays above

O=C1N(c2ccccc2)c2ccccc2C1(Cc1ccncc1)Cc1ccncc1
inactive: all assays above

Cc1cn([C@H]2C=C[C@@H](CO)O2)c(=O)[nH]c1=O
inactive: all assays above

Cn1c(=O)c2[nH]cnc2n(C)c1=O
inactive: all assays above

CN1CCN2c3ccccc3Cc3ccccc3C2C1 (centres undefined)
inactive: all assays above

NCCS(=O)(=O)O
inactive: all assays above

From PubChem BioAssay (NCATS)
